Data reported in the supplement of paper PMC7156485.
Several values for one entry are separate records, joined by “and”; a condition that tells them apart may be missing. Equal values may be shown once. ± gives the standard deviation of the averaged measurements.

Columns and labels:
Conditions in all cases: concentration: 10 µM; 24 h
HCC1569 [1] = test: cell number relative to DMSO (% of DMSO); higher = more cells (less growth inhibition / toxicity)
Method in brief: (§1)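 Using 384-well plates with 800 cells per well in RPMI plus 10% FBS, HCC1569 and TDF cells were exposed to compounds at 10 µM, in triplicate, for 24 h at 37 °C. Imaging of six fields per well at ×10 followed H1.0 and DAPI staining. The reported quantity, H1.0 nuclear intensity or cell number, is a median of replicates given as percent of the plate control, and HCC1569 values were smoothed for positional effects.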

TDF [2] = test: as above
Method in brief: as §1

TDF [3] = test: H1.0 immunofluorescence intensity relative to DMSO (% of DMSO); higher = stronger H1.0 induction, active = 120 or more
Method in brief: as §1

HCC1569 [4] = test: H1.0 immunofluorescence intensity relative to DMSO (% of DMSO); higher = stronger H1.0 induction, active = 140 or more
Method in brief: as §1
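For H1.0 immunofluorescence intensity relative to DMSO in this document: TDF is a line of transformed human dermal fibroblasts of mesenchymal origin.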
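For cell number relative to DMSO in this document: TDF denotes transformed human dermal fibroblasts of mesenchymal origin.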

SMILES | cell number (HCC1569 [1]) | cell number (TDF [2]) | H1.0 immunofluorescence intensity (TDF [3]) | H1.0 immunofluorescence intensity (HCC1569 [4])
NC(=O)CI [Iodoacetamide] | 47.9 | 33.8 | 134 (active) | 170 (active)
CC1CCC2(O)C3(C)CC4(O)OC2(C1O)C1(O)C3(O)C(OC(=O)c2ccc[nH]2)C(O)(C(C)C)C41C (centres undefined) [Ryanodine] | 106 | 101 | 93 (inactive) | 88 (inactive)
CCC(C(=O)O)C1OC(C(C)C(O)C(C)C(=O)C(CC)C2OC3(C=CC(O)C4(CCC(C)(C5CCC(O)(CC)C(C)O5)O4)O3)C(C)CC2C)C(C)CC1C (centres undefined) [Narasin] | 67.3 | 84.4 | 112 (inactive) | 159 (active)
CN(C)Cc1c[nH]c2ccccc12 [Gramine] | 96.9 | 99.3 | 94.1 (inactive) | 83 (inactive)
CCCN1CCCC(c2cccc(C#N)c2)C1.Cl (stereo not drawn) [S(-)-DS 121 hydrochloride] | 100 | 96.1 | 92.4 (inactive) | 84.5 (inactive)
NC(Cc1ccc(N(CCCl)CCCl)cc1)C(=O)O (centres undefined) [Melphalan] | 86.3 ± 3.1 | 69.2 ± 5.8 | 104 (inactive) | 96.1 (inactive)
CCCN(CCC)C(=O)Cc1c(-c2ccc(Cl)cc2)nc2ccc(Cl)cn12 | 87.6 | 93.7 | 100 (inactive) | 115 (inactive)
Cl.O=C1CC2OCC=C3CN4CCC56c7ccccc7N1C5C2C3CC46 (centres undefined) | 103 ± 5.8 | 102 ± 1.1 | 94.3 (inactive) | 94.2 (inactive)
NC(CP(=O)(O)O)C(=O)O (racemic) | 105 | 104 | 82.6 (inactive) | 91.4 (inactive)
COC(=O)N1CCN(C(=O)Cc2ccc(Cl)c(Cl)c2)C(CN2CCCC2)C1.O=C(O)C=CC(=O)O (centres undefined) | 100 | 102 | 97.7 (inactive) | 95.7 (inactive)
CC1CCCC=CC2CC(O)CC2C(O)C=CC(=O)O1 (centres undefined) [Brefeldin A] | 68.2 | 52.6 | 132 (active) | 208 (active)
CC1CCC2C(C)C3C(CC4C5CC=C6CC(OC7OC(CO)C(O)C(OC8OC(CO)C(O)C(O)C8O)C7OC7OC(C)C(O)C(O)C7O)CCC6(C)C5CCC43C)N2C1 (racemic) | 103 | 101 | 97.4 (inactive) | 86 (inactive)
CCCN1CCc2cccc3c2C1Cc1ccc(O)c(O)c1-3.Cl (stereo not drawn) [R(-)-Propylnorapomorphine hydrochloride] | 93.2 | 91.8 | 92.9 (inactive) | 105 (inactive)
CC=C(C)C(=O)OC1C(C)=C2C(C1OC(=O)CCCCCCC)C(C)(OC(C)=O)CC(OC(=O)CCC)C1(O)C2OC(=O)C1(C)O (centres undefined) [Thapsigargin] | 62.4 | 44.2 | 130 (active) | 195 (active)
CCCCCC(C=CC=CCCCCCCCCCC(=O)O)OO (centres undefined) | 111 | 92.8 | 94.4 (inactive) | 103 (inactive)
COc1ccc2c(c1OC)C(=O)OC2C1c2cc3c(cc2CCN1C)OCO3 (single isomer, unassigned; (+)) [(+)-Hydrastine] | 98.7 | 104 | 96.4 (inactive) | 89.2 (inactive)
NC(CCCCCP(=O)(O)O)C(=O)O (racemic) | 102 | 105 | 96.9 (inactive) | 98.4 (inactive)
Cc1cccc(C)c1NC1=NCCCS1 [Xylazine] | 106 | 106 | 95.4 (inactive) | 106 (inactive)
CC(N)Cc1cnc[nH]1.Cl.Cl (stereo not drawn) [Histamine, R(-)-alpha-methyl-, dihydrochloride] | 97.4 | 102 | 95.5 (inactive) | 93.1 (inactive)
CC(O)=C(C#N)C(=O)Nc1cc(Br)ccc1Br | 100 and 108 | 99.5 and 103 | 99 (inactive) and 97.5 (inactive) | 111 (inactive) and 98.6 (inactive)
COc1ccc(C(=O)OC2CCC3(C)C4CCC5C6(O)CC(O)C7(O)C(CN8CC(C)CCC8C7(C)O)C6(O)CC53OC24O)cc1OC (centres undefined) [Veratridine] | 107 | 97.2 | 96.7 (inactive) | 81.9 (inactive)
C[N+](C)(C)CCOC(=O)CBr.[Br-] [Bromoacetylcholine bromide] | 98.5 | 122 | 87.8 (inactive) | 85.7 (inactive)
Cl.c1ccc2c(N3CCNCC3)cccc2c1 [1-(1-Naphthyl)piperazine hydrochloride] | 99.6 | 94.3 | 105 (inactive) | 106 (inactive)
Cc1ccc(S(=O)(=O)NC(CCCCN)C(=O)CCl)cc1.Cl [Na-p-Tosyl-L-lysine chloromethyl ketone hydrochloride] | 98.8 | 104 | 95.7 (inactive) | 101 (inactive)
COC1=CC(=O)OC(C=Cc2ccc3c(c2)OCO3)C1 (centres undefined) [Methysticin] | 106 | 106 | 90.6 (inactive) | 89 (inactive)
COc1ccc2c(c1)C(=Cc1cnc[nH]1)C(=O)N2 | 72.4 | 49.2 | 98.1 (inactive) | 107 (inactive)

SMILES | cell number (HCC1569 [1]) | cell number (TDF [2]) | H1.0 immunofluorescence intensity (TDF [3]) | H1.0 immunofluorescence intensity (HCC1569 [4])
Cc1cc(C2CCCN2C)on1 (centres undefined) | 102 | 102 | 90.2 (inactive) | 88.1 (inactive)
Cc1ccc2c(c1)C1(CCN(CCc3nc(-c4ccccc4)oc3C)CC1)OC(=O)N2 | 85.9 | 91.1 | 107 (inactive) | 123 (inactive)
COc1ccc2c(c1)[nH]c1c(C)nccc12 [Harmine] | 87.2 ± 2.5 | 94.9 ± 3.2 | 99.7 (inactive) | 106 (inactive)
COc1ccc(-n2nc(C(F)(F)F)cc2-c2ccc(Cl)cc2)cc1 | 104 | 106 | 87.5 (inactive) | 90.3 (inactive)
Cl.c1ccc(C2CC2)c(OCC2=NCCN2)c1 [Cirazoline hydrochloride] | 102 | 109 | 90.7 (inactive) | 87.7 (inactive)
CC(=O)N1N=C(c2ccc(N)cc2)c2cc3c(cc2C[C@H]1C)OCO3 | 95.4 | 103 | 106 (inactive) | 95.8 (inactive)
CC(C)NC(C)Cc1ccc(I)cc1.Cl (centres undefined) [Iofetamine hydrochloride] | 105 | 113 | 91.5 (inactive) | 91.7 (inactive)
NC(C(=O)O)c1cc(=O)[nH]o1 (racemic) | 104 | 103 | 92.2 (inactive) | 92.6 (inactive)
CC1CCC2(NC1)OC1CC3C4CCC5CC(O)CCC5(C)C4CCC3(C)C1C2C (centres undefined) [Tomatidine] | 104 | 102 | 99.2 (inactive) | 83.5 (inactive)
Cc1[nH]c2ccc(O)cc2c1CCN.O=C(O)C=CC(=O)O [2-Methyl-5-hydroxytryptamine maleate] | 106 | 98.7 | 98.3 (inactive) | 85.2 (inactive)
Cl.c1ccc2sc(C3(N4CCCCC4)CCCCC3)cc2c1 [BTCP hydrochloride] | 100 | 106 | 88.2 (inactive) | 96.6 (inactive)
C[N+]1([O-])C2CC(OC(=O)C(CO)c3ccccc3)CC1C1OC12 (single isomer, unassigned; (-)) [(-)-Scopolamine N-oxide] | 96.4 | 105 | 99.4 (inactive) | 102 (inactive)
OC1CN2CCC(O)C2C(O)C1O (centres undefined) [Castanospermine] | 100 | 104 | 89.5 (inactive) | 90.4 (inactive)
CC(C)C1(NC(=O)C2CC3c4cccc5[nH]cc(c45)CC3N(C)C2)OC2(O)C3CCCN3C(=O)C(Cc3ccccc3)N2C1=O.CS(=O)(=O)O (centres undefined) [Dihydroergocristine methanesulfonate] | 91.8 | 109 | 106 (inactive) | 126 (inactive)
CC(C)(C)NCC(O)c1ccccc1Cl (centres undefined) [Tulobuterol] | 111 | 101 | 90.7 (inactive) | 114 (inactive)
c1ccc2c3c([nH]c2c1)CNCC3 [Noreleagnine] | 103 | 108 | 92.6 (inactive) | 88.4 (inactive)
CC(=O)OC1C(c2ccc(=O)oc2)C2(C)CCC3C(CCC4CC(O)CCC43C)C23OC13 (centres undefined) [Cinobufagin] | 53.5 | 42.2 | 115 (inactive) | 99.5 (inactive)
CN1CC(NS(=O)(=O)N(C)C)CC2c3cccc4c3c(cn4C)CC21 (centres undefined) [Mesulergine] | 100 | 103 | 93.4 (inactive) | 120 (inactive)
CC(C)=CCCC1(C)C=Cc2c(O)c3c(c(CC=C(C)C)c2O1)OC12C(=CC4CC1C(C)(C)OC2(CC=C(C)C(=O)O)C4=O)C3=O (centres undefined) [Gambogic acid] | 14.1 | 10.6 | 148 (active) | 58.8 (inactive)
CC1=NN=C(c2ccc(N)cc2)c2cc3c(cc2C1)OCO3.Cl | 97.4 | 95.2 | 106 (inactive) | 104 (inactive)
O=C1CCCN1CC#CCN1CCCC1 [Oxotremorine] | 101 | 109 | 88.5 (inactive) | 102 (inactive)
C=CCc1cc(OC)c2c(c1)OCO2 [Myristicin] | 104 | 103 | 104 (inactive) | 81.5 (inactive)
Cl.OCC1C(O)C(O)C2C(O)CCN12 (centres undefined) | 101 | 111 | 97 (inactive) | 97.5 (inactive)
Br.COc1c2c(cc3c1OCO3)CCN(C)C2 [Hydrocotarnine HBr] | 102 | 107 | 104 (inactive) | 92.6 (inactive)
CN1CC(C(=O)NC2(C)OC3(O)C4CCCN4C(=O)C(Cc4ccccc4)N3C2=O)CC2c3cccc4[nH]cc(c34)CC21.CS(=O)(=O)O (centres undefined) [Dihydroergotamine methanesulfonate] | 102 | 108 | 90.1 (inactive) | 95.5 (inactive)
